In PubChem BioAssay (Tox21):
Records with an inconclusive call do not appear. Active and inactive are the calls of the source. Unless noted, calls come from the whole dose curve; as a rule, active = well fitted curve in the direction sought with a large enough effect in the repeat runs; inconclusive = weak or mixed curves; inactive = no such curve, though single readings can be large; an effect the other way counts as inactive or inconclusive.

Legend:
[1] = qHTS assay for small molecule agonists of the p53 signaling pathway (AID 651631; calls by dose curve; note: nearly all actives have a fitted effect of over 15% in size)
In short: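 Read-out is beta-lactamase FRET fluorescence measured 2 h after substrate addition at room temperature, in HCT-116 cells with a p53 response element-driven reporter exposed to compounds for 16 h at 37 °C.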

[2] = qHTS assay for small molecules that induce genotoxicity in human embryonic kidney cells expressing luciferase-tagged ATAD5 (AID 651632); note: nearly all actives have a fitted effect of over 15% in size
In short: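 Genotoxicity read-out via ATAD5-luciferase: HEK293T cells, 16 hr compound incubation at 37C, Amplite detection.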

[3] = qHTS assay for small molecule agonists of the p53 signaling pathway - cell viability (AID 651633; calls by dose curve;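 note: p53RE-bla HCT reporter cells with a stable beta-lactamase p53 reporter; series mostly up to about 83 µM; nearly all actives have a fitted effect of over 30% in size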)
In short: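 p53RE-bla cells were treated with compound for 16 hours at 37 C. Cytotoxicity was then measured as CellTiter-Glo luminescence after 30 min at room temperature.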

[4] = qHTS assay for small molecule disruptors of the mitochondrial membrane potential - cell viability (AID 720634; calls by dose curve;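 note: human HepG2 liver cancer cells; series mostly up to about 83 µM; nearly all actives have a fitted effect of over 20% in size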)
In short: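 Human hepatoma HepG2 cells were treated for 1 hr with test chemicals, then given m-MPI dye and CellTiter-Glo. Cell viability reflects luminescence proportional to cellular ATP.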

[5] = qHTS assay to test for compound auto fluorescence at 590 nm (red) in HepG2 cells (AID 720674)
In short: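 Seeding: 2,000 HepG2 cells/well, MEM/10% FBS, overnight 37 C. Dosing: compound vs DMSO. Incubation: 1 hr, 37 C, 5% CO2. Read: fluorescence 540 ex/590 em, Rose Bengal sodium as red reference.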

[6] = qHTS assay to test for compound auto fluorescence at 535 nm (green) in HepG2 cells (AID 720675)
[7] = qHTS assay to test for compound auto fluorescence at 460 nm (blue) in HEK293 cells (AID 720678)
In short: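 Blue-channel (Ex/Em 405/460 nm) intensity measured in HEK293 cultures after overnight compound exposure at 37C; signal expressed relative to triamterene. Cells plated 2,000 per well in 10% dialyzed FBS medium and allowed 4-5 hr to attach.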

[8] = qHTS assay to test for compound auto fluorescence at 535 nm (green) in HEK293 cells (AID 720680)
[9] = qHTS assay to test for compound auto fluorescence at 460 nm (blue) in HEK293 cell free culture (AID 720681)
In short: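 Compounds were added to cell-free DMEM with 10% FBS and fluorescence read directly. The blue channel used 405 nm excitation and 460 nm emission, with triamterene as the reference fluorophore.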

[10] = qHTS assay to test for compound auto fluorescence at 535 nm (green) in HEK293 cell free culture (AID 720682)
In short: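 Fluorescein serves as the green reference fluorophore; each compound's intrinsic emission at 535 nm (excitation 485 nm) is reported as an equivalent amount of that dye, measured in serum-containing DMEM without cells.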

[11] = qHTS assay to test for compound auto fluorescence at 590 nm (red) in HEK293 cell free culture (AID 720683)
In short: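 Cell-free wells of DMEM with 10% FBS received compound, and intrinsic fluorescence was read at excitation/emission 540/590 nm. Values expressed as equivalence to Rose Bengal sodium.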

[12] = qHTS assay to test for compound auto fluorescence at 590 nm (red) in HepG2 cell free culture (AID 720684)
In short: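 Compounds are added to culture medium (MEM, 10% FBS) lacking cells, then fluorescence is read at excitation 540 nm, emission 590 nm, with Rose Bengal sodium as the equivalency standard.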

[13] = qHTS assay to test for compound auto fluorescence at 460 nm (blue) in HepG2 cell free culture (AID 720685)
In short: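 Compound (23 nL) or DMSO pinned into cell-free MEM with 10% FBS; blue fluorescence read at 405/460 nm excitation/emission, expressed as auto-fluorescence equivalency to triamterene.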

[14] = qHTS assay to test for compound auto fluorescence at 535 nm (green) in HepG2 cell free culture (AID 720686)
[15] = qHTS assay to test for compound auto fluorescence at 460 nm (blue) in HepG2 cells (AID 720687)
In short: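 HepG2 cells in MEM with 10% FBS, attached overnight at 37 C, were exposed to compound or DMSO for 1 hr at 37 C, 5% CO2. Blue fluorescence was read at 405/460 nm, with triamterene as reference fluorophore.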

[16] = qHTS assay for small molecule disruptors of the mitochondrial membrane potential (AID 720635); note: potency is the fitted concentration of half-maximal effect
In short: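 HepG2 cells exposed to compound 1 hr at 37C, then Mito-MPS dye 30 min. Ratio read of aggregate (540/590 nm) versus monomer (490/535 nm) fluorescence.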

[17] = qHTS assay to test for compound auto fluorescence at 590 nm (red) in HEK293 cells (AID 720679)
In short: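 Red-channel autofluorescence (Ex/Em 540/590 nm; Rose Bengal sodium reference) was measured after overnight 37C, 5% CO2 exposure of attached HEK293 cells, 2,000 per well in medium with 10% dialyzed FBS.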

[18] = biological target: Glucocorticoid receptor (Homo sapiens) (UniProt P04150); assay: qHTS assay to identify small molecule agonists of the glucocorticoid receptor (GR) signaling pathway (AID 720691; active = well fitted activation curve with a large enough effect in the signal ratio in the repeat runs, not every such curve was filed as active; the % refers to the signal ratio)
In short: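 Beta-lactamase reporter activity, read as fluorescence intensity, was measured in GR-bla HeLa cells exposed to compounds for 18 h at 37 C and then loaded with LiveBLAzer B/G FRET substrate for 2 h at room temperature.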

[19] = biological target: Glucocorticoid receptor (Homo sapiens) (UniProt P04150); assay: qHTS assay to identify small molecule antagonists of the glucocorticoid receptor (GR) signaling pathway (AID 720692; active = well fitted inhibition curve with a large enough effect in the signal ratio in the repeat runs, not every such curve was filed as active; the % refers to the signal ratio)
In short: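 Fluorescence from cleaved LiveBLAzer B/G FRET substrate reports GRE-driven beta-lactamase in HeLa cells; compounds are tested against 5 nM dexamethasone (final) over 18 h at 37 C, substrate incubation 2 h at room temperature.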

[20] = qHTS assay for small molecules that induce genotoxicity in human embryonic kidney cells expressing luciferase-tagged ATAD5 - cell viability (AID 651634; calls by dose curve; note: nearly all actives have a fitted effect of over 25% in size)
In short: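 Live-cell protease activity (CellTiter-Fluor, fluorescence) indicates viability. HEK293T cells with luciferase-tagged ATAD5; 15.5 hr compound treatment at 37C.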
% is set by controls: 0 for no effect and ±100 for the full control effect.

Chain of Glucocorticoid receptor (Homo sapiens) (P04150 whole entry, looked up): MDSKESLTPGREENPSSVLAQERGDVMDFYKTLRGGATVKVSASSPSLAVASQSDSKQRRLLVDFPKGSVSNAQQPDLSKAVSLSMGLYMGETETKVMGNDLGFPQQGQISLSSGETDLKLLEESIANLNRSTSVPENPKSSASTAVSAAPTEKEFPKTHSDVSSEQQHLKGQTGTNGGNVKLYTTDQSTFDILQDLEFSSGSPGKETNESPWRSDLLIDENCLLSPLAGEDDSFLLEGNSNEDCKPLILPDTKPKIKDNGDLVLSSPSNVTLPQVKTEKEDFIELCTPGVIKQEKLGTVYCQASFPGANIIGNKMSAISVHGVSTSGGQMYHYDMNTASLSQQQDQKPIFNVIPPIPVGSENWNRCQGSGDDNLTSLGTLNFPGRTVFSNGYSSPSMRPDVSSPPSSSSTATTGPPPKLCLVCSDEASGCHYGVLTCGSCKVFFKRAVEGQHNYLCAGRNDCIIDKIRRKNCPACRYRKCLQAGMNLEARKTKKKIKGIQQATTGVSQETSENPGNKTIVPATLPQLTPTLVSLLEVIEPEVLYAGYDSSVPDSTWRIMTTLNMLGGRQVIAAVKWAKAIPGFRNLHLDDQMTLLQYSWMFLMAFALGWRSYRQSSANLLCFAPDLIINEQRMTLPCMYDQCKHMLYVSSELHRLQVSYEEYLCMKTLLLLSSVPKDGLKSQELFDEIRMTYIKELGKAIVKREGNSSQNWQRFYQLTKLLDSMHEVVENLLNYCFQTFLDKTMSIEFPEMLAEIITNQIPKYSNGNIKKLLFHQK

CCCCNc1cc(C(=O)O)cc(S(N)(=O)=O)c1Oc1ccccc1
inactive: Potency [1] | Potency [2] | Potency [3] | Potency [4] | fluorescence, relative to Rose Bengal [5] -0.242% [at 18.6 µM] | fluorescence, % of fluorescein control [6] 0.0391% [at 18.6 µM] | fluorescence, % of triamterene [7] 0.191% [at 18.6 µM] | fluorescence, % of fluorescein [8] -0.0725% [at 18.6 µM] | fluorescence, % of fluorescent control [9] -0.0083% [at 18.6 µM] | activity change [10] -0.0379% [at 18.6 µM] | fluorescence, % of fluorescent control [11] -0.0094% [at 18.6 µM] | fluorescence, % of Rose Bengal [12] 0.449% [at 18.6 µM] | fluorescence, % of fluorescent control [13] -0.0399% [at 18.6 µM] | fluorescence, % of fluorescein control [14] 0.0191% [at 18.6 µM] | fluorescence, % of fluorescent control [15] -0.0058% [at 18.6 µM]

CS(=O)(=O)c1ccc([C@@H](O)[C@@H](CF)NC(=O)C(Cl)Cl)cc1
inactive: Potency [1] | Potency [2] | Potency [4] | Potency [16] | fluorescence, relative to Rose Bengal [5] -0.165% [at 18.6 µM] | fluorescence, % of fluorescein control [6] -0.0021% [at 18.6 µM] | fluorescence, % of triamterene [7] -0.0281% [at 18.6 µM] | fluorescence, % of fluorescent control [17] 0.0865% [at 18.6 µM] | fluorescence, % of fluorescein [8] 0.0111% [at 18.6 µM] | fluorescence, % of fluorescent control [9] 0.0627% [at 18.6 µM] | activity change [10] -0.0234% [at 18.6 µM] | fluorescence, % of fluorescent control [11] -0.0638% [at 18.6 µM] | fluorescence, % of Rose Bengal [12] 0.294% [at 18.6 µM] | fluorescence, % of fluorescent control [13] -0.0062% [at 18.6 µM] | fluorescence, % of fluorescein control [14] -0.0102% [at 18.6 µM] | fluorescence, % of fluorescent control [15] -0.0647% [at 18.6 µM] | Potency [18] | Potency [19]

FC(F)(F)C(F)(F)C(F)(F)C(F)(F)C(F)(F)C(F)(F)C(F)(F)C(F)(F)Br
inactive: Potency [1] | Potency [2] | Potency [20] | Potency [4] | Potency [16] | outcome [5] | outcome [6] | outcome [7] | outcome [17] | outcome [8] | outcome [9] | outcome [10] | outcome [12] | outcome [13] | outcome [14] | Potency [18] | Potency [19]

Cc1cccc(C)c1NC(=O)CN1CCCCCC1
inactive: Potency [1] | Potency [2] | Potency [20] | Potency [4] | outcome [5] | outcome [6] | outcome [7] | outcome [17] | outcome [8] | outcome [9] | outcome [10] | outcome [11] | outcome [12] | outcome [14] | outcome [15] | Potency [18]

O=C(O)c1cccc(Cl)c1Cl
inactive: Potency [1] | Potency [2] | Potency [3] | Potency [4] | Potency [16] | outcome [5] | outcome [6] | outcome [7] | outcome [8] | outcome [9] | outcome [10] | outcome [11] | outcome [12] | outcome [13] | outcome [15] | Potency [18] | Potency [19]

CCOc1ccc2nc(N)sc2c1
inactive: Potency [1] | Potency [3] | outcome [5] | outcome [6] | outcome [7] | outcome [17] | outcome [8] | outcome [9] | outcome [10] | outcome [12] | outcome [13] | outcome [14] | outcome [15] | Potency [18] | Potency [19]

OC[C@H]1O[C@@H](O[C@H]2[C@H](O)[C@@H](O)[C@H](O)O[C@@H]2CO)[C@H](O)[C@@H](O)[C@H]1O
inactive: Potency [1] | Potency [3] | Potency [20] | Potency [4] | outcome [5] | outcome [6] | outcome [7] | outcome [8] | outcome [9] | outcome [10] | outcome [11] | outcome [12] | outcome [13] | outcome [14] | outcome [15] | Potency [18] | Potency [19]

Cc1cc2nc(N)sc2cc1C
inactive: Potency [1] | Potency [3] | Potency [20] | Potency [4] | outcome [6] | outcome [7] | outcome [17] | outcome [8] | outcome [9] | outcome [10] | outcome [11] | outcome [12] | outcome [13] | outcome [15] | Potency [18] | Potency [19]
active: Potency [16] 49 µM

OCC(CBr)(CBr)CBr
inactive: Potency [1] | Potency [3] | Potency [20] | Potency [4] | outcome [5] | outcome [6] | outcome [7] | outcome [17] | outcome [8] | outcome [9] | outcome [10] | outcome [11] | outcome [12] | outcome [13] | outcome [14] | outcome [15] | Potency [18] | Potency [19]
